# Assay results taken from PubChem BioAssay.
# Calls of active or inactive are those of the source. Unless noted, the rule behind the calls is not given here.
# What was measured:
# [1] = HepG2 liver cancer cell viability effects, profiling panel, resazurin fluorescence, 24 h, PK04 Diversity Set (AID 1172); conditions: higher = more signal
# [2] = basal S. cerevisiae growth modulation, no modifier, primary screen, OD600, strain BY4716, 24 h, basal condition (AID 1173); conditions: OD600, 24 h, higher = more signal, called active from +8 up or from −8 down
# [3] = MM1S myeloma cell viability, profiling panel, resazurin fluorescence, basal, 24 h, PK04 Diversity Set (AID 1174); conditions: higher = more signal, called active from +8 up or from −8 down;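 note: MM1S multiple myeloma cell line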
# [4] = molecular target: Dihydroorotate dehydrogenase (quinone), mitochondrial (Plasmodium falciparum (isolate 3D7)) (UniProt Q08210); assay: PfDHODH enzyme inhibitors, primary screen, biochemical, C-terminal His tag, absorbance 600 nm (AID 1175); conditions: DCIP absorbance 600 nm, higher = more signal, called active from +8 up or from −8 down;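 note: recombinant parasite enzyme with a five histidine tag at its C terminus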
# [5] = P. aeruginosa biofilm formation inhibitors, primary screen, strain PAO1, LB-PBS medium, absorbance 600 nm (AID 1176); conditions: P. aeruginosa PAO1 growth/biofilm, A600, 12 h; higher = more signal
# [6] = S. cerevisiae RM11-1a growth modifiers, primary screen, strain RM11-1a, OD600, basal, 24 h (AID 1177); conditions: OD600, 24 h, higher = more signal, called active from +8 up or from −8 down;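 note: cultures grown under basal conditions with no added stressor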
# [7] = E. coli acrAB mutant growth effects, primary screen, E. coli filamentation inducers, strain DRC39, OD650, 24 h (AID 1178); conditions: higher = more signal, called active from +8 up or from −8 down;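 note: growth measured as culture turbidity by optical density at 650 nm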
# [8] = E. coli acrAB mutant growth effects, primary screen, E. coli filamentation inducers, strain DRC39, OD650, 48 h (AID 1179);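 note: screen aims at cell division blockers that make cells filament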; conditions: E. coli DRC39 delta-acrAB growth, higher = more signal, called active from +8 up or from −8 down
# [9] = RPMI8226 myeloma cell viability, profiling panel, resazurin fluorescence, basal, 24 h, PK04 Diversity Set (AID 1180); conditions: higher = more signal;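 note: RPMI8826 multiple myeloma cell line at 5000 cells per well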
# [10] = molecular target: E3 ubiquitin-protein ligase XIAP (Homo sapiens) (UniProt P98170); assay: XIAP binders, primary screen, biophysical, small-molecule microarray, fluorescence 635 nm (AID 1181); conditions: small-molecule microarray binding, higher = more signal;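 note: score merges 667 nm emission and signal to noise over triplicate slides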
# [11] = test system: XIP peptide (Xip251-270) binding; assay: small-molecule binders of XIP peptide, primary screen, biochemical, small-molecule microarray, fluorescence 635/667 nm, 0.1 µg/mL protein (AID 1182); conditions: fluorescent protein binding, 635 nm, higher = more signal, called active from +8 up or from −8 down
# XIP peptide (Xip251-270) = assay: small-molecule binders of XIP peptide, primary screen, biochemical, small-molecule microarray, fluorescence 635/667 nm, 0.5 µg/mL protein (AID 1183); conditions: small-molecule microarray binding, fluorescence 635 nm; higher = more signal
# [12] = Plasmodium falciparum growth inhibition, primary screen, strain 3D7, DAPI fluorescence, 100 nL (AID 1184);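 note: parasites grown inside human red blood cells in medium with human serum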; conditions: P. falciparum 3D7 growth, 3 d, higher = more signal
# [13] = molecular target: Homeobox protein Hox-A13 (Mus musculus) (UniProt Q62424); assay: inhibitors of HoxA13-DNA binding, primary screen, biochemical, fluorescence polarization, labeled oligonucleotide (AID 1185); conditions: 15 min, higher = more signal, called active from +8 up or from −8 down
# [14] = inhibitors of hydroxyurea-induced Chk1 phosphorylation, primary screen, imaging, HeLa, phospho-Chk1 antibody, percent positive cells (AID 1186); conditions: hydroxyurea-induced phospho-Chk1 immunofluorescence imaging, higher = more signal
# [15] = inhibitors of hydroxyurea-induced Chk1 phosphorylation, primary screen, imaging, HeLa, phospho-Chk1 nuclear intensity (AID 1187); conditions: hydroxyurea-induced phospho-Chk1 immunofluorescence imaging, higher = more signal
# Sequence of E3 ubiquitin-protein ligase XIAP (Homo sapiens) (P98170 whole entry, looked up): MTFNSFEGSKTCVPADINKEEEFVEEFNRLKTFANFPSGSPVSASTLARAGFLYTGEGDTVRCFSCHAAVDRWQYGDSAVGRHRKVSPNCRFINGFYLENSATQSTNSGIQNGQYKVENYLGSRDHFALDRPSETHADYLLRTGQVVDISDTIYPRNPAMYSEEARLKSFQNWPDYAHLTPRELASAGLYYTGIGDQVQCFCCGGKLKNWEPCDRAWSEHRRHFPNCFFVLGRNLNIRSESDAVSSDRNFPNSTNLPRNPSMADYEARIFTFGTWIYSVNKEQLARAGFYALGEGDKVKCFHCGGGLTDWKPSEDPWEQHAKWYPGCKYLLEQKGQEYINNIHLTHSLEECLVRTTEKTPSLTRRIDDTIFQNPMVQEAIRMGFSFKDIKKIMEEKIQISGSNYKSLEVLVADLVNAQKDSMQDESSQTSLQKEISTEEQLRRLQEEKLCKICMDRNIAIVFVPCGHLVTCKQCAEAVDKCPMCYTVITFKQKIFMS
# Sequence of Dihydroorotate dehydrogenase (quinone), mitochondrial (Plasmodium falciparum (isolate 3D7)) (Q08210 whole entry, looked up): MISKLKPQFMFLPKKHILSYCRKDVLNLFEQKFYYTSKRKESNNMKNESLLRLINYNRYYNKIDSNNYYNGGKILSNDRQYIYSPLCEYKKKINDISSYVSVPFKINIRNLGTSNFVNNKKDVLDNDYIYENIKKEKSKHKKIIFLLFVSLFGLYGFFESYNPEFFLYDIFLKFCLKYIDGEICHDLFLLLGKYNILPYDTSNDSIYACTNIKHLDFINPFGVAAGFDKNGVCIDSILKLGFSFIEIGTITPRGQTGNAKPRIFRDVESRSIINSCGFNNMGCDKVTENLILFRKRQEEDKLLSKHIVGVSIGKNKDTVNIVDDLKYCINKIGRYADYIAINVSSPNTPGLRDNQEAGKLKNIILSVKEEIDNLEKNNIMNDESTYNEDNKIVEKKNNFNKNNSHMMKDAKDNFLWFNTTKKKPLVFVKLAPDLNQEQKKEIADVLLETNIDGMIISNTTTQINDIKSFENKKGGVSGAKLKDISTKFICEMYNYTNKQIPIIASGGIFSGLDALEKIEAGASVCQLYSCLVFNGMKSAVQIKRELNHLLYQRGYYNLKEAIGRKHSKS
# Sequence of Homeobox protein Hox-A13 (Mus musculus) (Q62424 whole entry, looked up): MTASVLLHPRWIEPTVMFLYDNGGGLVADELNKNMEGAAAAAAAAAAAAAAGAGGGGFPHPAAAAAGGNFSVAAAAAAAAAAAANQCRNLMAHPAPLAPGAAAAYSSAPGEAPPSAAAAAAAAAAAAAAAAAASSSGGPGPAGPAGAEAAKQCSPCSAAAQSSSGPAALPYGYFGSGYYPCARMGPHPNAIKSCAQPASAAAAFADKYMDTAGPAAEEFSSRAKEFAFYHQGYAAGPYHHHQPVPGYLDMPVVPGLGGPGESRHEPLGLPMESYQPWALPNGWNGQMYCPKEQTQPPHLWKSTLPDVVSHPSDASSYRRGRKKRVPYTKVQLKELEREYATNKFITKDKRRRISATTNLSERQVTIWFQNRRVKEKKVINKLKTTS
Compound,z-score [1],z-score [2],z-score [3],composite z-score [4],z-score [5],z-score [6],z-score [7],z-score [8],z-score [9],composite z-score [10],composite z-score [11],composite z-score (XIP peptide (Xip251-270)),z-score [12],z-score [13],z-score [14],z-score [15]
CC(C)=CCCC(C)=CC(O)C1C=CC2C(=O)N(c3ccccc3)C(=O)C2N1Nc1ccc(C(C)C)cc1 (centres undefined),-0.307,0.125 (inactive),-0.862 (inactive),0.484 (inactive),0.0616 (inactive),1.47 (inactive),-0.427 (inactive),-0.306 (inactive),-0.463,-0.0382,0.365 (inactive),0.305,-0.25,-2.82 (inactive),0.342 (inactive),0.0288 (inactive)
CC#CC(=O)Oc1ccc(Br)cc1C=CC(=O)OCC,-0.0419,-14.7 (active),-2.38 (inactive),-0.632 (inactive),0.312 (inactive),-10.6 (active),-0.0142 (inactive),-1.01 (inactive),-3,1.25,1.17 (inactive),-0.101,-1.65,-3.79 (inactive),0.309 (inactive),-1.03 (inactive)
COC(=O)[C@@]1(CCC(=O)OC(C)(C)C)N=C(c2ccc(OCCCO)cc2)O[C@H]1c1ccccc1,-0.291,-0.814 (inactive),-1.34 (inactive),1.27 (inactive),0.618 (inactive),1.47 (inactive),-3.29 (inactive),-0.735 (inactive),-0.808,-0.0095,0.485 (inactive),0.732,-2.43,-4.58 (inactive),-0.17 (inactive),0.284 (inactive)
NCCCCCCNC(=O)[C@H]1C[C@H]2C(=O)N[C@@H](Cc3ccccc3)C(=O)N2[C@H]1c1cccc(OCCO)c1,-2.77,-0.669 (inactive),1.51 (inactive),1.18 (inactive),-0.627 (inactive),0.262 (inactive),0.968 (inactive),0.846 (inactive),1.06,0.081,1.16 (inactive),0.834,-0.516,-3.36 (inactive),-0.182 (inactive),-0.25 (inactive)
[N-]=[N+]=NCc1ccccc1C[C@@]1(C(=O)NCC(O)CO)N=C(c2ccc(OCCCO)cc2)O[C@@H]1c1ccccc1 (some centres undefined),-1.07,-2.07 (inactive),-0.243 (inactive),-0.0675 (inactive),0.466 (inactive),0.355 (inactive),1.39 (inactive),0.322 (inactive),-0.645,0.19,0.691 (inactive),0.684,-2.03,-4.12 (inactive),-0.0558 (inactive),0.274 (inactive)
COC(=O)[C@@]1(Cc2ccc(OC)cc2)[C@H]2c3cc(C(=O)N4CCCC4)n(CCCNc4ncc(C(F)(F)F)cc4Cl)c3C[C@H]2CN1C(=O)c1ccccc1,0.808,1.01 (inactive),-1.12 (inactive),-0.199 (inactive),-0.0982 (inactive),0.398 (inactive),-0.0379 (inactive),-0.816 (inactive),-2.67,0.0986,-0.546 (inactive),0.736,-1.41,-4.1 (inactive),0.259 (inactive),-0.101 (inactive)
CCOC(=O)C[C@H]1[C@H](OC(=O)c2ccc(C(=O)c3ccccc3)cc2)[C@@H](NC(=O)Cc2ccc(OC)cc2)c2cc(OCCCO)ccc2N1C(=O)c1ccc2ccccc2n1,-0.0666,-0.337 (inactive),-0.0911 (inactive),0.764 (inactive),0.207 (inactive),0.11 (inactive),-0.572 (inactive),-0.335 (inactive),0.273,0.0801,0.845 (inactive),0.172,-0.129,-1.9 (inactive),0.112 (inactive),-0.189 (inactive)
C=C(CCCC)/C(=C/C[C@@H](OC(C)=O)c1ccccc1OCCO)c1cc(C(=O)OC)ccc1OC,0.937,-0.746 (inactive),-0.909 (inactive),-0.04 (inactive),0.367 (inactive),0.724 (inactive),1.5 (inactive),1.04 (inactive),0.627,-0.02,-0.0324 (inactive),0.906,-2.51,-4.39 (inactive),-0.402 (inactive),0.114 (inactive)
CC(C)[Si](C#C[Si](C(C)C)(C(C)C)C(C)C)(O[C@H](C)c1cn(Cc2ccccc2)nn1)C(C)C,0.0403,0.745 (inactive),1.74 (inactive),-0.348 (inactive),0.419 (inactive),-0.0006 (inactive),-0.118 (inactive),0.164 (inactive),0.776,0.013,-0.0845 (inactive),0.0972,1.59,-0.236 (inactive),-0.175 (inactive),-0.288 (inactive)
C=CC[C@@]1(C(=O)N2CCCCC2)N=C(c2ccc(OCCCO)cc2)O[C@@H]1c1ccccc1N=[N+]=[N-],-0.355,-1.02 (inactive),-1.62 (inactive),0.479 (inactive),0.302 (inactive),0.597 (inactive),0.985 (inactive),-0.682 (inactive),-0.963,0.13,0.195 (inactive),0.602,-1.94,-2.64 (inactive),-0.679 (inactive),-0.667 (inactive)
O=C1C2C=CC(C(O)c3ccc4c(c3)OCO4)N(Nc3ccc([N+](=O)[O-])cc3)C2C(=O)N1c1ccccc1 (centres undefined),-0.415,-0.13 (inactive),-0.104 (inactive),-1.46 (inactive),0.0641 (inactive),-0.729 (inactive),-1.15 (inactive),-0.411 (inactive),-0.56,0.191,-0.164 (inactive),0.473,-0.54,-4.87 (inactive),0.0611 (inactive),-0.825 (inactive)
Cc1c(NC(=O)/C(C#N)=C/c2cccc([N+](=O)[O-])c2)c(=O)n(-c2ccccc2)n1C,0.131,-0.701 (inactive),-1.34 (inactive),-2.58 (inactive),0.972 (inactive),-2.91 (inactive),1.48 (inactive),0.837 (inactive),0.246,0.248,0.92 (inactive),0.695,-0.413,-2.41 (inactive),-0.782 (inactive),-1.15 (inactive)
CC(=O)NCCCC[C@@H]1NC(=O)[C@H]2C[C@@H](C(=O)O)[C@@H](c3ccc(O)cc3)N2C1=O,0.273,-1.35 (inactive),-0.481 (inactive),-0.24 (inactive),0.711 (inactive),3.29 (inactive),-1.91 (inactive),-0.879 (inactive),0.002,0.5,1.01 (inactive),0.764,-1.71,4.77 (inactive),0.402 (inactive),0.207 (inactive)
C=CCC(OC(C)=O)[C@@H]1[C@@H](N(Cc2ccc(-c3ccccc3)cc2)C(=O)Cc2ccc(F)cc2)c2cc(OCCCO)ccc2N1C(=O)c1ccc2ccccc2c1 (some centres undefined),-0.228,-0.458 (inactive),0.376 (inactive),0.683 (inactive),0.0885 (inactive),-0.198 (inactive),-0.794 (inactive),-0.397 (inactive),-0.112,-0.146,-0.568 (inactive),-0.245,-2.17,-1.35 (inactive),0.295 (inactive),-0.009 (inactive)
CN(C)CCCCCCNC(=O)[C@@H]1C[C@@H]2C(=O)N[C@@H](CCCC[N+](C)(C)C)C(=O)N2[C@@H]1c1ccc(O)cc1,-0.916,-0.661 (inactive),-1.07 (inactive),-1.06 (inactive),-0.0212 (inactive),-0.0569 (inactive),0.301 (inactive),0.575 (inactive),-0.746,0.0785,0.759 (inactive),0.146,1.99,-1.64 (inactive),0.702 (inactive),0.0464 (inactive)
C=CCN1C(=O)[C@]2(Cc3ccccc3)N=C(c3ccc(OCCCO)cc3)O[C@@H]2c2ccccc21,-0.983,-1.34 (inactive),-4.58 (inactive),-0.963 (inactive),0.824 (inactive),1.68 (inactive),0.0733 (inactive),0.884 (inactive),-5.39,0.33,0.7 (inactive),0.812,-2.1,-1.6 (inactive),-0.535 (inactive),-0.461 (inactive)
CC(C)CCC[C@@H](C)[C@H]1CC[C@@]2(C)C3=C(CC[C@]12C)[C@@]1(C)CC[C@H](OC(=O)c2ccc(C(F)(F)F)nc2)C(C)(C)C1CC3 (some centres undefined),0.305,-0.473 (inactive),0.175 (inactive),-1.08 (inactive),0.188 (inactive),-2.03 (inactive),0.634 (inactive),0.762 (inactive),0.605,-0.161,0.106 (inactive),-0.176,-0.145,-1.23 (inactive),-0.887 (inactive),-0.365 (inactive)
COc1cc2c(cc1O)C(c1cccs1)N(Cc1ccc([N+](=O)[O-])o1)CC2 (centres undefined),-0.302,-2.05 (inactive),0.278 (inactive),-4.93 (inactive),0.723 (inactive),-1.14 (inactive),-0.107 (inactive),1.19 (inactive),-0.182,-0.102,0.243 (inactive),0.947,-0.316,-6.24 (inactive),-0.334 (inactive),-0.445 (inactive)
O=C1O[C@@H](c2ccccc2)[C@@H](c2ccccc2)N2[C@@H](c3ccccc3OCCO)[C@]3(C(=O)Nc4ccccc43)[C@@H](C(=O)O)[C@H]12,-0.0985,-2.46 (inactive),0.19 (inactive),-0.487 (inactive),0.986 (inactive),0.324 (inactive),-0.582 (inactive),-0.76 (inactive),0.125,0.0755,1.14 (inactive),0.457,-0.6,-6.35 (inactive),0.405 (inactive),0.5 (inactive)
